Our source for the growth values is PubChem BioAssay (NCI).

About 83,000 compounds went through this panel and 20% of them were active in at least one assay; those are over-represented in the sample as a whole.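 Interpretation: 100, growth as untreated; towards 0, rising growth inhibition; 0, no net growth; 0 to -100, cell death. Compounds scoring below 10 were considered active.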 A number with no mark means an inactive call. Calls of active or inactive are those of the source.

Some test systems named below: RPMI-8226 leukemia; OVCAR-8 ovarian; OVCAR-5 ovarian; OVCAR-4 ovarian; SK-OV-3 ovarian; IGROV1 ovarian; OVCAR-3 ovarian; HS 578T breast; NCI/ADR-RES ovarian; T-47D breast; BT-549 breast; MDA-MB-435 melanoma; SW-620 colon; MCF7 breast; HCT-116 colon; HCC-2998 colon; KM12 colon.
Assay in all cases: NCI-60 one-dose screen, 48 h (100 = growth as untreated, 0 = no growth, -100 = all killed)
What all share (details): 10 µM unless noted

Turning to `Clc1ccc2c(Nc3ccc4oc(NCCN5CCCC5)nc4c3)ccnc2c1`, the growth in the test with RPMI-8226 leukemia is 77%; in the test with OVCAR-8 ovarian it was 94.3%; with OVCAR-5 ovarian, 101%; in the test on OVCAR-4 ovarian, 85.2%; in the test with SK-OV-3 ovarian it was 114%; with IGROV1 ovarian it was 93.7%. Also, the growth in the test on OVCAR-3 ovarian was 82.7%; with HS 578T breast, 97.1%; in the test with NCI/ADR-RES ovarian it was 101%; in the test on T-47D breast, 91.9%; in the test with BT-549 breast, 95.1%; with MDA-MB-435 melanoma, 101%. Moreover, the growth is 78.4% with SW-620 colon; 68.9% with MCF7 breast; 55.7% with HCT-116 colon; 76% in the test on HCC-2998 colon; 81.7% in the test with KM12 colon.

Take `C[n+]1ccc(C#N)c2ccccc21`: the growth is 94.6% in the test on RPMI-8226 leukemia; 111% in the test on OVCAR-8 ovarian; 103% with OVCAR-5 ovarian; 64.7% in the test on OVCAR-4 ovarian; 98.2% in the test with SK-OV-3 ovarian; 70.5% in the test on IGROV1 ovarian. Moreover, the growth in the test on OVCAR-3 ovarian was 4.02% (active); with HS 578T breast, 108%; in the test with NCI/ADR-RES ovarian it was 101%; in the test on T-47D breast, 88.8%; in the test with BT-549 breast it was 102%; in the test with MDA-MB-435 melanoma, 95.8%. Besides, the growth was 90.6% with SW-620 colon; 87.5% in the test on MCF7 breast; 80% with HCT-116 colon; 114% with HCC-2998 colon; 100% in the test on KM12 colon.

Turning to `COc1cccc2c1O/C(=C\c1c([N+](=O)[O-])ncn1C)C2=O`, the growth in the test on RPMI-8226 leukemia was -17% (active); in the test with OVCAR-8 ovarian, 94.4%; with OVCAR-5 ovarian, 108%; with OVCAR-4 ovarian, 106%; in the test on SK-OV-3 ovarian, 93.4%; in the test on IGROV1 ovarian, 97.4%. Moreover, the growth in the test on OVCAR-3 ovarian was 106%; in the test with HS 578T breast, 111%; in the test on NCI/ADR-RES ovarian it was 98.1%; with T-47D breast, 106%; in the test with BT-549 breast, 98%; in the test on MDA-MB-435 melanoma, 91.6%. In addition, the growth in the test with SW-620 colon was 105%; in the test with MCF7 breast it was 88.4%; with HCT-116 colon, 83.3%; with HCC-2998 colon, 105%; in the test with KM12 colon, 105%.

As to `CN1CCN(Cc2ccc(NC(=O)c3[nH]ncc3Nc3ccnc4ccnn34)cc2)CC1`, the growth with RPMI-8226 leukemia is 111%; with OVCAR-8 ovarian, 61.8%; with OVCAR-5 ovarian it was 94%; in the test with OVCAR-4 ovarian it was 62.1%; in the test on SK-OV-3 ovarian, 29.1%; with IGROV1 ovarian it was 58.3%. For the same compound, the growth with OVCAR-3 ovarian is 53.7%; in the test on HS 578T breast, 63%; in the test with NCI/ADR-RES ovarian it was 107%; in the test on T-47D breast, 63.2%; in the test on BT-549 breast it was 74.1%; in the test with MDA-MB-435 melanoma it was 56.1%. Also, the growth was 70.1% in the test with SW-620 colon; 35.9% in the test with MCF7 breast; 33.7% in the test on HCT-116 colon; 68.7% in the test with HCC-2998 colon; 32.7% in the test with KM12 colon.

In the case of `NNC(=O)NO`, the growth was 109% in the test with RPMI-8226 leukemia; 102% in the test with OVCAR-8 ovarian; 110% in the test on OVCAR-5 ovarian; 101% in the test on OVCAR-4 ovarian; 94.1% with SK-OV-3 ovarian; 108% in the test on IGROV1 ovarian. The growth was 106% with OVCAR-3 ovarian; 96.6% in the test with HS 578T breast; 109% in the test with NCI/ADR-RES ovarian; 98.9% in the test with T-47D breast; 99% in the test with BT-549 breast; 108% in the test on MDA-MB-435 melanoma. The growth with SW-620 colon was 103%; with MCF7 breast it was 94%; in the test on HCT-116 colon it was 101%; in the test with HCC-2998 colon it was 99.9%; in the test on KM12 colon, 98.2%.

With `CCOc1cccc(C2CC(=O)Nc3cc4c(cc32)OCO4)c1` (stereo not drawn), the growth in the test with RPMI-8226 leukemia is 71.1%; with OVCAR-8 ovarian, 89%; in the test with OVCAR-5 ovarian, 109%; in the test on OVCAR-4 ovarian it was 89.9%; with SK-OV-3 ovarian it was 86.6%; in the test with IGROV1 ovarian, 83.4%. Also, the growth in the test on OVCAR-3 ovarian is 82.4%; in the test on HS 578T breast it was 91.6%; in the test on NCI/ADR-RES ovarian it was 82.3%; with T-47D breast it was 66.9%; with BT-549 breast it was 82.4%; in the test with MDA-MB-435 melanoma, 29.2%. Moreover, the growth is 84.2% with SW-620 colon; 82.8% with MCF7 breast; 80.7% in the test on HCT-116 colon; 86.4% in the test with HCC-2998 colon; 72.3% in the test on KM12 colon.

Regarding `Fc1ccc(-c2nc(Nc3ccc(-c4nc5ccccc5[nH]4)cc3)nc(N3CCOCC3)n2)cc1`, the growth was -73.4% (active) with RPMI-8226 leukemia; -73.8% (active) in the test on OVCAR-8 ovarian; -74.7% (active) with OVCAR-5 ovarian; -73.9% (active) in the test with OVCAR-4 ovarian; -89.9% (active) in the test with SK-OV-3 ovarian; -71.2% (active) in the test with IGROV1 ovarian. The growth was -95.6% (active) with OVCAR-3 ovarian; -40.3% (active) with HS 578T breast; -87.5% (active) in the test with NCI/ADR-RES ovarian; -64.8% (active) with T-47D breast; -73.6% (active) in the test on BT-549 breast; -86.1% (active) with MDA-MB-435 melanoma. Besides, the growth was -74.2% (active) in the test with SW-620 colon; -73.8% (active) in the test on MCF7 breast; -85.5% (active) with HCT-116 colon; -89.9% (active) with HCC-2998 colon; -91.3% (active) with KM12 colon.

`COc1ccc(C(=O)Nc2nc(-c3ccc(Cl)cc3)cs2)cc1`: the growth in the test with RPMI-8226 leukemia is 94.4%; in the test on OVCAR-8 ovarian, 103%; in the test on OVCAR-5 ovarian it was 87%; in the test on OVCAR-4 ovarian, 108%; in the test with SK-OV-3 ovarian it was 87.1%; in the test on IGROV1 ovarian, 112%. For the same compound, the growth in the test on OVCAR-3 ovarian is 111%; in the test with HS 578T breast it was 94.3%; in the test on NCI/ADR-RES ovarian it was 120%; with T-47D breast it was 89.1%; in the test with BT-549 breast, 105%; with MDA-MB-435 melanoma, 97.7%. The growth in the test with SW-620 colon was 96.3%; with MCF7 breast, 92.9%; in the test on HCT-116 colon, 109%; in the test with HCC-2998 colon it was 112%; in the test with KM12 colon it was 99.2%.

As for `O[C@@H]1Cc2ccc3ccccc3c2N[C@H](c2ccoc2)C1`, the growth with RPMI-8226 leukemia is 103%; with OVCAR-8 ovarian, 101%; in the test with OVCAR-5 ovarian it was 100%; in the test on OVCAR-4 ovarian it was 99.1%; with SK-OV-3 ovarian, 102%; with IGROV1 ovarian it was 109%. Besides, the growth in the test with OVCAR-3 ovarian was 115%; in the test with HS 578T breast it was 104%; in the test on NCI/ADR-RES ovarian, 103%; with T-47D breast, 93.8%; with BT-549 breast, 106%; in the test with MDA-MB-435 melanoma, 107%. Besides, the growth in the test on SW-620 colon is 112%; in the test on MCF7 breast it was 94.5%; in the test on HCT-116 colon, 105%; in the test with HCC-2998 colon, 113%; with KM12 colon, 106%.
